Experimental data taken from PubChem BioAssay (NCI).
About 79,000 compounds went through this panel and 15% of them were active in at least one assay; those are over-represented in the sample as a whole. A number with no mark means an inactive call. No stated cut-off is given here; in the data, active means growth inhibition above about 70%; inactive means the rest.

assay: NCI Yeast Anticancer Drug Screen. Data for the sgs1 mgt1 strain (AID 161);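 further: 0% = growth of cultures given vehicle only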; conditions: S. cerevisiae sgs1 mgt1 strain, at 50.0 µM, active compounds read high
Summary of the method: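 Genetically altered yeast, compound exposure, growth inhibition relative to vehicle.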

Structure (SMILES)	growth inhibition
COc1ccc(C(=O)N/N=C/c2ccccc2OC)cc1	25.4%
O=C1OC(=O)c2c(Br)c(Br)c(Br)c(Br)c21	-16.4%
CCOc1cc2c(cc1O)CC[C@@H]1[C@@H]2CC[C@]2(C)C(OS(=O)OC3CC[C@@H]4[C@H]5CCc6cc(O)c(OCC)cc6[C@@H]5CC[C@@]34C)CC[C@@H]12 (some centres not stated)	4.8%
Cc1c(S)cnc2ccccc12	1.7%
CCCCc1c(O)nc(NCCCC(N)C(=O)O)[nH]c1=O (configuration not stated)	-7.2%
CCCC[n+]1cccc(C(=O)c2ccccc2)c1	0.7%
O=C1OC(c2ccc([N+](=O)[O-])cc2)=N/C1=C\c1cc(Br)ccc1O	49.7%
O=C1C(Cl)N(c2ccccc2[N+](=O)[O-])C1c1c[nH]c2ccccc12 (configuration not stated)	3.65%
CCOC(=S)SC(=S)SC(=S)OCC	2.6%
CCCCCCCCCSc1nc2ccc(N=Cc3ccccc3O)cc2s1	-23.5%
CC(C)NP(=O)(OC1CC(C)(C)N(O)C(C)(C)C1)OC1CC(C)(C)N(O)C(C)(C)C1	13.4%
OCC1OC(n2cnc3c(NCc4ccccc4)ncnc32)C(O)C1O (configuration not stated)	3.2%
O/N=C1\CC2CC1C1CC3(CC3)C21 (configuration not stated)	-0.15%
CCOC(=O)c1[nH]n(-c2ccccc2)c(=O)c1C=NC(=S)c1cccnc1	-29.2%
N=c1c(C(=O)O)cccn1O	9.1%
COc1cc2c3c(c1)CCCN3CCC2	-20.5%
CC(C)C12Cc3c(ccc4ccccc34)OC1(C)Oc1ccc3ccccc3c1C2 (configuration not stated)	-13.5%
